# Source: PubChem (National Center for Advancing Translational Sciences (NCATS))
# Shown are actives, neighbours in structure and some others; about 3.8% of the full set was active somewhere.
# CBFb-RUNX1 inh – CBF-beta/RUNX1 interaction disruption | Q01196+Q13951 | AlphaScreen CBFb-His/RUNX1-biotin binding, biochemical | Potency, µM (titrated, usually from 59.8 µM), for inactives: top-dose activity, negative = inhibition, hits mostly inhibitors | 230,000 tested, under 10 active; further: % of control where 0% means no effect
#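 Inhibition was taken as any reduction in AlphaScreen signal from the CBF-beta–RUNX1 pair (His and biotin tags, 30 nM each), measured after compound (15 min) and bead (90 min) incubations at room temperature.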
# KCNH2 WT inh – KCNH2 (human, wildtype) channel inhibition; Q12809; U2OS, BacMam KCNH2, thallium flux FluxOr; hits give low values; activity change, % at 1.84 µM; hit rate 0.37% among 340,000; AID 720551;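 active means maximum activity change below -70%; inconclusive means maximum activity change between -70% and -50%; inactive means maximum activity change above -50%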; further: on the % scale 0 is the no-effect control and ±100 the full control effect
#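 U2OS cells transduced with wild-type KCNH2 virus are loaded with FluxOr dye for 45 min, and thallium flux is measured in kinetic reads before and after stimulation buffer. Rate constants are normalized to DMSO controls.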
# MBNL1 CUG block – inhibitors of human MBNL1 binding to CUG repeat RNA. Q9NR56. Potency, µM (series often up to 57.5 µM), for the others: at the highest dose activity change, negative = inhibition, hits mostly inhibitors. hit rate 0.036% among 280,000. TR-FRET MBNL1-His/biotin-(CUG)12 binding, 665/545 ratio; active means well fitted inhibition curve with a large enough effect in the signal ratio, with a control signal flat, not every such curve was filed as active; inconclusive means small, poorly fitted or top-dose-only effect, or effect the other way, or a change in a side signal; inactive means no such curve, though single readings can be large or run the other way; the % refers to the signal ratio; further: potency means the concentration at half of the fitted maximal effect; on the % scale 0 is the no-effect control and ±100 the full control effect
# Target sequence (Q9NR56 whole entry, looked up): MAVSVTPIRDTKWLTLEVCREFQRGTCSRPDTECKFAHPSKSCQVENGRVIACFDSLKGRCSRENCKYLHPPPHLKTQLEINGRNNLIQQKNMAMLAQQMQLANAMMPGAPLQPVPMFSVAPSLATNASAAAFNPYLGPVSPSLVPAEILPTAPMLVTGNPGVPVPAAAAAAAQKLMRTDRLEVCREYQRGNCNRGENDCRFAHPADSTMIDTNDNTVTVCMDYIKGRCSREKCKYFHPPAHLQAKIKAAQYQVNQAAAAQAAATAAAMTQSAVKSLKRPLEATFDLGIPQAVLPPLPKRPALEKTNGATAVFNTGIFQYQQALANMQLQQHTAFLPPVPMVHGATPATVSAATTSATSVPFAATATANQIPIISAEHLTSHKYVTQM
#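 MBNL1-His + Biotin-(CUG)12, cpd titration 92 nM–58 uM; Tb anti-His Ab 0.055 ng/ul, SA-XL665 5 nM (final); 60 min RT; ratiometric 665/545 nm, Ex 340 nm; normalized to buffer and full-complex controls.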
# PLK1 PBD inh – inhibitors of human PLK1 polo-box domain binding; hit rate 2.8% among 360,000; P53350; Potency, µM, for the others: max response, negative = inhibition, hits mostly inhibitors; Plk1 PBD binding of FITC phosphopeptide, fluorescence polarization; further: potency means the concentration at half of the fitted maximal effect; series mostly up to about 57 µM; on the % scale 0 is the no-effect control and ±100 the full control effect; nearly all actives have a fitted effect of over 65% in size
# KCNH2 3.1 inh – blocks the human KCNH2 3.1 channel isoform | U2OS KCNH2 3.1, thallium flux FluxOr; hits give low values | activity change, % (tested at about 1.8 µM) | hit rate 0.95% among 340,000;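 active means maximum activity change below -70%; inconclusive means maximum activity change from -70% to -50%; inactive means maximum activity change above -50%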;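 further: thallium influx rate constant from kinetic fluorescence after stimulation buffer; on the % scale 0 is the no-effect control and ±100 the full control effect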
#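 Channel expression came from 3.1 mutant virus (1.77 x 10^8 /mL) applied to suspended U2OS cells for 4 h. Flux was tracked with FluxOr dye plus Red40 quencher, and kinetic rate constants normalized to controls.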
# VDR inh – vitamin D3 receptor (human) inhibition; VDR-SRC2-3 peptide fluorescence polarization, 2 h; AID 504847; Potency, µM, inactives show max response, negative = inhibition, actives largely listed as inhibitors; P11473; hit rate 0.93% among 400,000; further: potency means the concentration at half of the fitted maximal effect; on the % scale 0 is the no-effect control and ±100 the full control effect
# Target sequence (P11473 whole entry, looked up): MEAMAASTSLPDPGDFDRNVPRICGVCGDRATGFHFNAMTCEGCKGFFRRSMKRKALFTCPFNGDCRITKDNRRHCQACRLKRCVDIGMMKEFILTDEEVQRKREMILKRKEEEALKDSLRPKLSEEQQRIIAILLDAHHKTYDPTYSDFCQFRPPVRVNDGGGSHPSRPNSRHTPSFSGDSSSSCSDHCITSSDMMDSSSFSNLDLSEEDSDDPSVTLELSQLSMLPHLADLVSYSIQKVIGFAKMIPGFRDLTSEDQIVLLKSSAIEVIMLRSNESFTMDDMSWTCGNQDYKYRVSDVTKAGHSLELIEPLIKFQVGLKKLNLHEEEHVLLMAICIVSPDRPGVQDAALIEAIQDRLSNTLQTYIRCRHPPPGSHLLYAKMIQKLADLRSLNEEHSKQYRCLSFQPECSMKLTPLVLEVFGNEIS
#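 Compounds are added to VDR with labelled SRC2-3 coactivator peptide and held 2 h at room temperature. Inhibition of the VDR–peptide interaction is then read as a change in fluorescence polarization.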
# Active calls of the source: *; ? = inconclusive; nt = no result shown; [ ] = remark or other dose. Unless noted, the call rests on the fitted dose curve; in most records, active means well fitted curve in the direction sought with a large enough effect; inconclusive means small, poorly fitted or top-dose-only effect, or another doubt; inactive means no such curve, though single readings can be large; an effect the other way counts as inactive or inconclusive.
SMILES,CBFb-RUNX1 inh,KCNH2 WT inh,MBNL1 CUG block,PLK1 PBD inh,KCNH2 3.1 inh,VDR inh
CC1=C(C(=O)Nc2ccc(Cl)cc2)C(c2ccc(C(F)(F)F)cc2)n2nnnc2N1 (stereo unspecified),nt,nt,nt,nt,nt,-16.0%
CC(=O)Nc1ccc2c(O)cc(S(=O)(=O)O)cc2c1,nt,-2.3,nt,-27.1%,-11.8,-4.8%
COc1ccc(NC2=CC(c3ccc(F)cc3)N(c3ccc(OC)cc3)C2=O)cc1 (stereo unspecified),?,3.5,-3.5%,-2.6%,4.0,-10.9%
CCN(C/C=C/C#CC(C)(C)C)Cc1cccc(OCc2cc(-c3ccsc3)cs2)c1,5.4%,nt,nt,nt,nt,3.1%
CCNc1ccc2noc3c2c1C(=O)c1ccccc1-3,nt,4.2,?,1.06µM*,-0.6,8.8%
COc1ccc(CS(=O)(=O)/C(Cl)=C(/Cl)C(=O)Nc2ccc(OC)nc2)cc1,-0.5%,-1.5,-6.9%,?,-4.3,39.8µM*
Cc1ccc(C)c(CNC(=O)C2CCN(c3nc4ccccc4nc3C(F)(F)F)CC2)c1,nt,nt,nt,nt,nt,12.4%
COc1ccc(-c2[nH]ncc2CN2CCC(N3CCSCC3)CC2)c(F)c1,5.7%,-0.7,3.6%,15µM*,17.1,-27.1%
O=C(Nc1nnc(Cc2ccccc2)s1)C1CCN(C(=O)c2cccs2)CC1,nt,nt,nt,nt,nt,-6.9%
CCc1ccc(CNC(=O)c2ccc(NC(=O)N3CCCCc4ccccc43)cc2)cc1,nt,nt,nt,nt,nt,-2.0%
CN1C(=O)C(=O)/C(=C(/O)c2ccc(Br)cc2)C1c1ccccc1F (stereo unspecified),nt,15.0,-3.7%,33.6µM*,4.2,0.3%
COc1ccc2cc(-c3nc4ccc(C(=O)O)cc4[nH]3)c(=O)oc2c1,nt,nt,nt,nt,nt,0.2%
CSc1ccccc1NC(=O)COC(=O)Cc1cccs1,1.6%,3.6,1.9%,-6.7%,10.3,-3.3%
COc1cc([N+](=O)[O-])ccc1NC(=S)NC(=O)CC(C)(C)C,-5.0%,nt,4.1%,26.7µM*,3.7,-2.3%
COC(=O)c1ccc(Oc2nc(NC(C)C)nc(NC(C)C)n2)cc1,-0.6%,-7.0,9.4%,-7.1%,0.7,0.3%
CC(=C\c1ccccc1)/C=C1/SC(=S)N(CCC(=O)O)C1=O,nt,nt,9.9%,-30.0%,23.6,-22.4%
N#C/C(=C/c1ccc(-c2ccccc2)o1)c1nc(-c2cccs2)cs1,-12.8%,-19.9,-31.6%,-24.3%,-75.9*,0.4%
C#CC[N+](C)(C)CCCCCCCCC,-1.4%,3.2,?,37.7µM*,-38.2,-16.6%
CC1=NN(c2ccccc2)C(=O)/C1=C\c1cn(-c2ccccc2)nc1C,-0.9%,-5.3,-2.2%,-15.5%,11.8,2.6%
O=C(CCNS(=O)(=O)c1ccccc1)OCc1nnc(-c2ccccc2)o1,nt,-131.4*,nt,-6.3%,-197.6*,-23.5%
CCNc1nc2c(c(=O)n(C)c(=O)n2C)n1CCCc1ccccc1,nt,-11.4,3.0%,3.36µM*,-5.5,?
Cc1ccc2nc(N3C(=O)C(O)=C(C(=O)c4ccco4)C3c3ccc(C)o3)sc2c1 (stereo unspecified),nt,-10.0,21.4%,13.4µM*,0.8,-29.2%
CC(=O)c1cccc(NC(=O)Cn2c(=O)oc3cc(S(=O)(=O)NC4CCCC4)ccc32)c1,nt,nt,nt,nt,nt,0.4%
Oc1ccccc1/C=N/n1c(COc2ccccc2)n[nH]c1=S,nt,8.9,-0.6%,?,6.8,-2.5%
COc1ccc(C(=O)N2c3ccccc3CC2C)cc1OC (stereo unspecified),1.4%,2.6,3.2%,26.7µM*,8.9,-2.2%
SMILES,CBFb-RUNX1 inh,KCNH2 WT inh,MBNL1 CUG block,PLK1 PBD inh,KCNH2 3.1 inh,VDR inh
COc1ccc(S(=O)(=O)Nc2cccc(-c3ccc4nncn4n3)c2)c(OC)c1,nt,-2.6,nt,16.8µM*,-13.9,?
CN1C[C@@H]2C(c3ccccc3)C3(c4ccc(C#N)cc4)CC2(C3)[C@H]1c1ccccc1 (stereo partly specified),7.6%,-45.1,-2.4%,-4.8%,-111.5*,-8.6%
Cc1ccc(-c2cc(-c3n[nH]c(=S)o3)c3ccccc3n2)cc1,26.2%,-9.8,27.1%,26.7µM*,-29.4,-10.8%
COc1ccc(C2CC(c3cccc(OC)c3)n3nc(N)nc3N2)cc1 (stereo unspecified),-5.1%,-14.2,4.8%,-0.5%,7.5,-14.8%
Fc1ccc2c(c1)c1n[nH]c(=S)nc1n2CCc1ccccc1,nt,-4.6,?,21.2µM*,-24.5,?
Cc1cccc(-n2c(SCC(=O)Nc3ccc(C)c(C)c3)nc3n[nH]c(C)c3c2=N)c1,nt,nt,nt,nt,nt,3.1%
CC1(C)CCCN(C(=O)c2coc(=O)c(Br)c2)C1,-24.6%,0.3,27.6%,10.6µM*,-5.6,-9.4%
Cc1ccc(C2(C(F)(F)F)NC(=O)N3N=C4CCCCCN4C3=C2C#N)cc1 (stereo unspecified),10.2%,1.1,-2.6%,-6.5%,0.5,12.5%
C[C@@H](C(=O)Nc1nc(-c2ccccn2)cs1)N1C(=O)C2CCCCC2C1=O (stereo partly specified),?,-8.4,6.9%,16.8µM*,4.1,?
Cc1nnc(N2CCN(C(=O)Nc3cc(F)ccc3F)CC2)c2nn(-c3ccc(Cl)cc3)c(C)c12,nt,nt,nt,nt,nt,8.2%
Cc1[nH]c2ccccc2c1C(c1ccccc1)c1ccc(Cl)s1 (stereo unspecified),nt,nt,nt,nt,nt,-19.5%
COc1ccc(CNCC(O)(c2ccccc2)c2ccc(F)cc2)cc1 (stereo unspecified),nt,11.4,0.0%,-3.4%,-75.2*,3.4%
CCN(c1ccc(OC)cc1)S(=O)(=O)c1nnc(NC(=O)COc2ccc(F)cc2)s1,nt,-3.0,0.4%,26.7µM*,0.6,-18.9%
O=[N+]([O-])c1ccc(/C=N/Nc2nc(-c3ccccc3)c3cc(Br)ccc3n2)o1,0.6%,-17.4,-1.4%,-4.7%,-101.3*,10.0%
Nc1ccccc1SC/C=C/CSc1ccccc1N,nt,-7.8,-8.0%,11.9µM*,25.6,-22.8%
COc1ccc(CN2CCCC(C(=O)c3ccc(Cl)cc3)C2)cc1Cn1cccn1 (stereo unspecified),7.6%,-106.5*,-5.5%,-1.1%,-96.4*,-4.8%
CCCC(=O)N1CCN(Cc2ccc3c(c2)OCO3)CC1,-24.5%,0.4,-6.8%,-11.6%,-4.0,-3.0%
Cc1nnc2c(N3CCN(c4ccc(F)cc4)CC3)nc3ccc(C(=O)c4ccccc4)cc3n12,nt,nt,nt,nt,nt,4.3%
CC(C)c1ccc(S(=O)(=O)N2CCC(N3CCN(Cc4ccccc4)C(=O)C3=O)CC2)cc1,nt,nt,nt,nt,nt,-8.4%
Cc1ccc(C(=O)OC(C(=O)Nc2ccc(Cl)cc2C(F)(F)F)c2ccccc2)cc1 (stereo unspecified),2.6%,1.8,-0.1%,-11.1%,-24.9,3.1%
